Holding throughout (test): NCI-60 one-dose screen, 48 h (100 = growth as untreated, 0 = no growth, -100 = all killed)
One experiment concerns HCT-15 colon. As to conditions: 10 µM unless noted.
The subject of the next experiment is HT29 colon. The settings on record: 10 µM unless noted.
In another experiment the test system is SNB-75 CNS. As to conditions: 10 µM unless noted.
The test system of a further experiment is SNB-19 CNS. As to conditions: 10 µM unless noted.
Another experiment has as its system U251 CNS. As to conditions: 10 µM unless noted.
The test system of a further experiment is PC-3 prostate. As to conditions: 10 µM unless noted.
For the next experiment, the system named is UACC-62 melanoma. The settings on record: 10 µM unless noted.
Another experiment deals with LOX IMVI melanoma. As to conditions: 10 µM.
For a further experiment, the system named is SK-MEL-5 melanoma. As to conditions: 10 µM unless noted.
The test system of a further experiment is SK-MEL-28 melanoma. As to conditions: 10 µM unless noted.

Structures are written as SMILES. About 83,000 compounds went through this panel and 20% of them were active in at least one assay; those are over-represented in the sample as a whole.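 Testing used 96-well plates and a 48-hour single-concentration exposure. Example: -40 means 40% of the starting cells died.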 A number with no mark means an inactive call. Calls of active or inactive are those of the source. Rule for the calls: active = growth percent below 10; inactive = the rest.

In the case of `NC(=S)N/N=C/c1ncccc1O`, the growth in the experiment on HCT-15 colon was 33.7%; in the experiment on HT29 colon it was 28.5%; with SNB-75 CNS, 26.7%; in the experiment on SNB-19 CNS, 29.1%; with U251 CNS it was 25.4%; in the experiment on PC-3 prostate it was 37%. For the same molecule, the growth in the experiment on UACC-62 melanoma was 18.3%; with LOX IMVI melanoma it was 10.5%.

Regarding `CC(=O)C1Cc2ccccc2C1=O` (configuration not stated), the growth was 108% in the experiment on HCT-15 colon; 104% with HT29 colon; 70.8% with SNB-75 CNS; 98% in the experiment with SNB-19 CNS; 103% in the experiment on U251 CNS; 94.7% with PC-3 prostate. For the same molecule, the figures for the growth with SK-MEL-5 melanoma, in the experiment on LOX IMVI melanoma and in the experiment on SK-MEL-28 melanoma were 103%, 94.4% and 115%, respectively.

On to `CCc1cnc2ccccc2c1/C=C/c1ccc(N(C)C)cc1`, for which the growth with HCT-15 colon is 26%; with HT29 colon it was 5.62% (active); in the experiment with SNB-75 CNS, 43.4%; in the experiment on SNB-19 CNS, 41.1%; in the experiment with U251 CNS, 26%; with PC-3 prostate, 54.7%. The growth in the experiment with SK-MEL-5 melanoma is 46.6%; in the experiment with UACC-62 melanoma it was 25.3%; with LOX IMVI melanoma, 43.7%; in the experiment on SK-MEL-28 melanoma, 59.9%.

The values above are taken from PubChem BioAssay (NCI).
